In ChEMBL document CHEMBL4808148, “HDAC6 screening dataset using tau-based substrate in an enzymatic assay yields selective inhibitors and activators” (2021):
Where “and” joins values, the source holds several entries; their conditions need not be identical. Equal values may be shown once. Among all 5,600 compounds or so, about 150 (2.7%) showed an effect of 50% or more. Many of the other results were omitted from the sample, so strong results are more common in it than they were.

Key:
[1] = target: Protein deacetylase HDAC6 (Homo sapiens) (UniProt Q9UBN7); details: at 10 µM
[2] = target: T1, Protein deacetylase HDAC6 (Homo sapiens) (UniProt Q9UBN7); details: at 10 µM; remark: listed apart in the source
T1 sequence (whole entry): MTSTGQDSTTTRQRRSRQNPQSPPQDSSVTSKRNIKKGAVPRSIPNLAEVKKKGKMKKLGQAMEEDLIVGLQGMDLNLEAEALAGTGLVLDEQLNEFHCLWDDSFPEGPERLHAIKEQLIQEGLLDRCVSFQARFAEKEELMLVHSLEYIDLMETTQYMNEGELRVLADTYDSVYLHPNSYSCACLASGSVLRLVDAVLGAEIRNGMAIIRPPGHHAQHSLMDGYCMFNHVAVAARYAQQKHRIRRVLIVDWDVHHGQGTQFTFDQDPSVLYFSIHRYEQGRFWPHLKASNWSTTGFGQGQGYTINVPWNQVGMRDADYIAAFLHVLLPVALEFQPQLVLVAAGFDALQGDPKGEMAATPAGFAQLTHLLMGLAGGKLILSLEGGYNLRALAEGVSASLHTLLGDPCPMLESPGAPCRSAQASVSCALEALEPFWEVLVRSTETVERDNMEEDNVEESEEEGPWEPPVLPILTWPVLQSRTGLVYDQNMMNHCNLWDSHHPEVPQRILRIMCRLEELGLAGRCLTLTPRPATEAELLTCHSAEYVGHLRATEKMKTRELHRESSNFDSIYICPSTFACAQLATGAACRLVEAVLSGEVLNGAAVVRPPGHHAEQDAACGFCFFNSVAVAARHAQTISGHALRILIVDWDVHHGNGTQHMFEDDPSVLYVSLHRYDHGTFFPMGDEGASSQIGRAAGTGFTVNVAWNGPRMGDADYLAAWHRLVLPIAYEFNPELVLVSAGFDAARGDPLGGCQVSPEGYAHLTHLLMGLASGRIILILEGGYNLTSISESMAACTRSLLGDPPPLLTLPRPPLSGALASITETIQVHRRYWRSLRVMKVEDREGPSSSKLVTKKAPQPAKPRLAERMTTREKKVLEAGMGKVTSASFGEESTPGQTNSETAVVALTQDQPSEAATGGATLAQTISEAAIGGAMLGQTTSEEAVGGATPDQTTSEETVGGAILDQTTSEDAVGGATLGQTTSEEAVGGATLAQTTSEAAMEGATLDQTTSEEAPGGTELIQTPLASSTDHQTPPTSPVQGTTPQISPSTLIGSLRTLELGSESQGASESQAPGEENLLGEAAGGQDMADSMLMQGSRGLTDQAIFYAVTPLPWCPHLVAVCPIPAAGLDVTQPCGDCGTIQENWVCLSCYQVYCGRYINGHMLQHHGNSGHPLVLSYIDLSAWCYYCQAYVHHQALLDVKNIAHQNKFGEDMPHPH

Question: For BISMUTH SUBGALLATE, CHEMBL1592101, which inhibition [1] is on record?
Answer: -3.52%

Question: With `COc1ccc(Cl)cc1C(=O)NCCc1ccc(C(=O)O)cc1` as the compound, how does the inhibition [2] read?
Answer: -2.67%

Question: `Nc1nc(N)c2nc(-c3ccccc3)c(N)nc2n1` was tested. Which inhibition [2] did it give?
Answer: 22%

Question: Which inhibition [2] does the source give for `COc1ccc(C(=O)C2CCN(CC(=O)N(Cc3nc4c(c(=O)[nH]3)COCC4)CC3CC3)CC2)cc1` here?
Answer: -1.1%

Question: Which inhibition [2] does the source give for `O=S(=O)(OC[C@H]1O[C@@](COS(=O)(=O)[O][Al]([OH])[OH])(O[C@H]2O[C@H](COS(=O)(=O)[O][Al]([OH])[OH])[C@@H](OS(=O)(=O)[O][Al]([OH])[OH])[C@H](OS(=O)(=O)[O][Al]([OH])[OH])[C@H]2OS(=O)(=O)[O][Al]([OH])[OH])[C@@H](OS(=O)(=O)[O][Al]([OH])[OH])[C@@H]1OS(=O)(=O)[O][Al]([OH])[OH])[O][Al]([OH])[OH]` here?
Answer: -5.96%

Question: Which inhibition [2] does the source give for `N=C(N)NCCSSCCNC(=N)N` here?
Answer: -3.98%

Question: With `COC(=O)Nc1nc2cc(C(=O)c3ccccc3)ccc2[nH]1` as the compound, how does the inhibition [2] read?
Answer: 6.52%

Question: How did the inhibition [2] turn out when `COc1ccc(C(=O)c2ccc(C)cc2)c(O)c1` was run?
Answer: 5.59%

Question: `C=C1/C(=C\C=C2/CCC[C@]3(C)[C@@H]([C@H](C)OCCC(C)(C)O)CC[C@@H]23)C[C@@H](O)C[C@@H]1O` was tested. Which inhibition [2] did it give?
Answer: 1.22%

Question: How did the inhibition [2] turn out when `CC(C)Cc1ccc([C@@H](C)C(=O)NS(C)(=O)=O)cc1` was run?
Answer: -2.75%

Question: For `CCOC(=O)N1c2ccc(C(F)(F)F)cc2[C@@H](N(Cc2cc(C(F)(F)F)cc(C(F)(F)F)c2)C(=O)OC)C[C@H]1CC`, which inhibition [2] is on record?
Answer: -1.4%

Question: How did the inhibition [2] turn out when `Cc1cc(C)c(/C=C2\C(=O)Nc3ccccc32)[nH]1` was run?
Answer: 2.33%

Question: Which inhibition [2] does the source give for `O=C(O)COc1ccc(/C=C2\SC(=O)NC2=O)cc1` here?
Answer: 95%

Question: Which inhibition [2] does the source give for `Nc1ccc(-c2nc3ccc(-c4nc5ccc(N)cc5[nH]4)cc3[nH]2)cc1` here?
Answer: 0.97%

Question: For `O=C(c1ccc(/C=C/c2n[nH]c3ccccc23)cc1)N1CCNCC1`, which inhibition [2] is on record?
Answer: 98%

Question: With `Cc1c(-c2ccc(-c3ccccc3F)cc2)nc2ccc(F)cc2c1C(=O)O` as the compound, how does the inhibition [2] read?
Answer: -2.53%

Question: For `CSc1nc(-c2ccc(F)cc2)c(-c2ccnc(NC(C)c3ccccc3)c2)[nH]1` (configuration not stated), which inhibition [2] is on record?
Answer: -0.06%

Question: Which inhibition [2] does the source give for `O=C(Nc1ccc([N+](=O)[O-])cc1O)Nc1ccccc1Br` here?
Answer: 61.6%

Question: With `COc1cc(Cc2cnc(N)nc2N)cc(OC)c1OC` as the compound, how does the inhibition [2] read?
Answer: -5.72%

Question: `O=C(O)CCc1c(C(=O)O)[nH]c2cc(Cl)cc(Cl)c12` was tested. Which inhibition [2] did it give?
Answer: 4%

Question: `Nc1ccc(C(=O)O)c(O)c1` was tested. Which inhibition [2] did it give?
Answer: -3.77%

Question: How did the inhibition [2] turn out when `O=C(/C=C/c1ccccc1)NCCO` was run?
Answer: 44.6%

Question: Which inhibition [2] does the source give for `c1ccc(N2CCN(Cc3nc4ccccc4[nH]3)CC2)nc1` here?
Answer: 1.74%

Question: `O=C(O)/C=C/c1ccc(O)c(O)c1` was tested. Which inhibition [2] did it give?
Answer: -0.33%

Question: `O=C(N/N=C/c1ccc(O)c(O)c1)c1cc2ccccc2cc1O` was tested. Which inhibition [2] did it give?
Answer: 32.8%

Question: For `N[C@H](Cc1c[nH]cn1)C(=O)O`, which inhibition [2] is on record?
Answer: 5.27%

Question: For `c1ccc2[nH]c(-c3cscn3)nc2c1`, which inhibition [2] is on record?
Answer: 84.5%

Question: How did the inhibition [2] turn out when `CC#C[C@@H](CC(=O)O)c1ccc(OCc2cccc(-c3ccc(C(F)(F)F)cc3)c2)cc1` was run?
Answer: 5.76%

Question: With `O=C1OC2(c3cc(I)c(O)c(I)c3Oc3c2cc(I)c(O)c3I)c2c(Cl)c(Cl)c(Cl)c(Cl)c21` as the compound, how does the inhibition [2] read?
Answer: 31.9% and 41.8%

Question: How did the inhibition [2] turn out when `COc1cc(/C=C/c2ccc(OC)cc2OC)cc(OC)c1` was run?
Answer: 19.4%

Question: `COc1ccc(-c2cc(=S)ss2)cc1` was tested. Which inhibition [2] did it give?
Answer: 67.3%

Question: With `Cc1ccc(O)c(/N=N/c2ccccc2)n1` as the compound, how does the inhibition [2] read?
Answer: 99.5%

Question: How did the inhibition [2] turn out when `CCN(CC)CCn1c(=O)c(Cc2ccc(OC)cc2)nc2ccccc21` was run?
Answer: -4.21%

Question: `CCS(=O)(=O)c1ccc2oc(-c3ccc4ccccc4c3)nc2c1` was tested. Which inhibition [2] did it give?
Answer: 37.2%

Question: For `C[C@@H]1CC(=O)c2c(ccc3c2C(=O)c2cccc(O)c2C3=O)C1`, which inhibition [2] is on record?
Answer: 77.5%

Question: For `O=S(=O)(O)CC(S)CS` (configuration not stated), which inhibition [2] is on record?
Answer: 2.52%

Question: Which inhibition [2] does the source give for `O=C1C[C@@H](c2ccccc2)Oc2cc(O)cc(O)c21` here?
Answer: 4%

Question: `N#C/C(=C\c1ccc(O)c(O)c1)C(=O)Nc1ccccc1` was tested. Which inhibition [2] did it give?
Answer: 93.8%

Question: How did the inhibition [2] turn out when `CC[N+](CC)(CC)CCOc1ccc(/C=C/c2ccccc2)cc1` was run?
Answer: -3.25%

Question: How did the inhibition [2] turn out when `Cc1cccc(N2CC(CO)OC2=O)c1` (configuration not stated) was run?
Answer: -6.61%

Question: `NCCNS(=O)(=O)c1ccc(Cl)c2ccncc12` was tested. Which inhibition [2] did it give?
Answer: -2.71%

Question: How did the inhibition [2] turn out when `Cc1nc(N)sc1-c1ccnc(Nc2ccc(N3CCOCC3)cc2)n1` was run?
Answer: 71.7%

Question: `O=C(Nc1ccc(Cl)cc1)Nc1cccc(-c2cccc(N3CCCC3)n2)c1` was tested. Which inhibition [2] did it give?
Answer: -4.23%

Question: `COc1cccc(N2CCN(C3=Nc4c(F)cccc4[C@H](CC(=O)O)N3c3cc(C(F)(F)F)ccc3OC)CC2)c1` was tested. Which inhibition [2] did it give?
Answer: -7.43%

Question: How did the inhibition [2] turn out when `N[C@H]1C[C@@H]1c1ccc(-c2cccc(O)c2)cc1` was run?
Answer: 51.4%

Question: For `COc1ccc(/C=C\c2cc(OC)c(OC)c(OC)c2)cc1O`, which inhibition [2] is on record?
Answer: -2.33%

Question: With `Nc1nccs1` as the compound, how does the inhibition [2] read?
Answer: -0.93%
